Test results as given in PubChem BioAssay (Tox21).
Results filed as inconclusive are left out. A call without a number means that no potency is given here. Calls of active or inactive are those of the source. Unless noted, the call rests on the fitted dose curve; in most records, active means well fitted curve in the direction sought with a large enough effect in the repeat runs; inconclusive means weak or mixed curves; inactive means no such curve, though single readings can be large; an effect the other way counts as inactive or inconclusive.

Tests used:
[1] = target: Estrogen receptor beta (Homo sapiens) (UniProt Q92731); test: qHTS assay to identify small molecule agonists of the estrogen receptor beta (ER-beta) signaling pathway (AID 1259377; active means well fitted activation curve with a large enough effect in the signal ratio in the repeat runs, not every such curve was filed as active; the % refers to the signal ratio; further: potency means the concentration at half of the fitted maximal effect); conditions: ER-beta-UAS-bla HEK293T, beta-lactamase FRET ratio, 16 h; series mostly up to 92.4 µM
Method in brief: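 In HEK293T cells bearing a UAS-beta-lactamase reporter under ER-beta control, DMSO-delivered compounds were incubated for 16 hr at 37C. Activity was detected as fluorescence 2 hours after LiveBLAzer B/G FRET substrate addition.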

[2] = qHTS assay to identify small molecule agonists of the androgen receptor (AR) signaling pathway in the presence of an antagonist - cell viability counter screen (AID 1259379); conditions: MDA-kb2 viability, CellTiter-Fluor, 16 h; series mostly up to 92.4 µM; further: nearly all actives have a fitted effect of over 25% in size; further: potency means the concentration at half of the fitted maximal effect
Method in brief: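 Fluorescence from CellTiter-Fluor, added after 15 hr and read 1 hr later, gave cell viability. Cells were MDA-kb2 exposed to compounds (15 concentrations) in the presence of 3.0uM nilutamide at 37C, 0% CO2.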

[3] = qHTS assay to identify small molecule agonists of the estrogen receptor beta (ER-beta) signaling pathway - cell viability counter screen (AID 1259380); conditions: ER-beta-bla HEK293T viability, CellTiter-Glo luminescence, 16 h; series mostly up to 92.4 µM; further: nearly all actives have a fitted effect of over 30% in size; further: potency means the concentration at half of the fitted maximal effect
Method in brief: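 Same-well viability counter screen. Cells: ER-beta-UAS-bla HEK293T, plated 6 hr before compound, in 2% charcoal-stripped FBS. Compound exposure 16 hr, 37C; viability by CellTiter-Glo luminescence after 30 min at room temperature.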

[4] = target: Androgen receptor (Homo sapiens) (UniProt P10275); test: qHTS assay to identify small molecule agonists of the androgen receptor (AR) signaling pathway in the presence of an antagonist (AID 1259381; calls by dose curve; further: nearly all actives have a fitted effect of over 15% in size; further: potency means the concentration at half of the fitted maximal effect); conditions: MDA-kb2 MMTV-luciferase, AR agonist + nilutamide, 16 h; series mostly up to 92.4 µM
Method in brief: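 Cells are MDA-kb2 (human breast carcinoma, MMTV-luc, AR/GR responsive). Nilutamide is present at 3.0uM final throughout; compounds are added at 15 concentrations and incubated 16hr at 37C before ONE-Glo luminescence detection.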

[5] = qHTS assay to identify small molecule antagonists of the estrogen receptor beta (ER-beta) signaling pathway - cell viability counter screen (AID 1259382); conditions: ER-beta-UAS-bla HEK293T viability, CellTiter-Glo luminescence, 16 h; series mostly up to 92.4 µM; further: nearly all actives have a fitted effect of over 55% in size; further: potency means the concentration at half of the fitted maximal effect
Method in brief: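 Following a 6 hr plating period, HEK293T cells carrying a UAS-driven beta-lactamase reporter under ER-beta control received compounds and 1nM E2 (final). After 16 hr at 37C and 2 hr substrate loading, CellTiter-Glo luminescence indicated viability.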

[6] = qHTS assay to identify small molecule agonists or antagonists of the thyroid stimulating hormone receptor (TSHR) signaling pathway - wild type cell line counter screen (AID 1259384; calls by dose curve; further: potency means the concentration at half of the fitted maximal effect); conditions: HEK293 wild type, cAMP HTRF counter-screen; series mostly up to 92.4 µM
Method in brief: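 Counter screen in untransfected Hek293: compounds (15-point titration, triplicate) plus phosphodiesterase inhibitor Ro20-1724 added after 18 h plating; 30 min RT. Intracellular cAMP via competitive d2/cryptate immunoassay, 1 h incubation.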

[7] = qHTS assay to identify small molecule agonists of the estrogen receptor alpha (ER-alpha) signaling pathway in the presence of an antagonist - cell viability counter screen (AID 1259386); conditions: VM7Luc4E2 viability, CellTiter-Fluor fluorescence, 22 h; series mostly up to 92.4 µM;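 further: cells exposed to compounds for 22 h at 37 °C before the viability read; nearly all actives have a fitted effect of over 30% in size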; further: potency means the concentration at half of the fitted maximal effect
Method in brief: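 Cells are starved of estrogens for 5 days in charcoal-stripped serum, seeded for 24hr and co-treated with ICI-182,780 (10.0nM final) and test compounds. After 22hr at 37C, viability is read as CellTiter-Fluor fluorescence.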

[8] = target: Estrogen receptor (Homo sapiens) (UniProt P03372); test: qHTS assay to identify small molecule agonists of the estrogen receptor alpha (ER-alpha) signaling pathway in the presence of an antagonist (AID 1259383; calls by dose curve; further: top concentration of the series differs between compounds; nearly all actives have a fitted effect of over 15% in size); conditions: VM7Luc4E2 cells, ERE-luciferase, +ICI-182,780, 22 h; series mostly up to 92.4 µM
Method in brief: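 Cells are hormone-deprived for 5 days (charcoal-stripped FBS, no phenol red), plated for 24hr, spiked with 10.0nM ICI-182,780, then dosed at 15 concentrations. After 22hr at 37C, ONE-Glo luminescence reports ERE-luciferase activity.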

[9] = target: Thyrotropin receptor (Homo sapiens) (UniProt P16473); test: qHTS assay to identify small molecule antagonists of the thyroid stimulating hormone receptor (TSHR) signaling pathway (AID 1259385; calls by dose curve; further: nearly all actives have a fitted effect of over 20% in size; further: potency means the concentration at half of the fitted maximal effect); conditions: TSHR-HEK293 cAMP HTRF, TSH-stimulated antagonist mode; series mostly up to 92.4 µM
Method in brief: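 Antagonist mode: compound-treated TSHR-expressing HEK293 cells were stimulated with 1.5 ng/mL TSH (final) in presence of Ro20-1724 for 30 min at RT. HTRF cAMP detection after 1 h; each compound tested at 15 concentrations, triplicate.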

Chain of Thyrotropin receptor (Homo sapiens) (P16473 whole entry, looked up): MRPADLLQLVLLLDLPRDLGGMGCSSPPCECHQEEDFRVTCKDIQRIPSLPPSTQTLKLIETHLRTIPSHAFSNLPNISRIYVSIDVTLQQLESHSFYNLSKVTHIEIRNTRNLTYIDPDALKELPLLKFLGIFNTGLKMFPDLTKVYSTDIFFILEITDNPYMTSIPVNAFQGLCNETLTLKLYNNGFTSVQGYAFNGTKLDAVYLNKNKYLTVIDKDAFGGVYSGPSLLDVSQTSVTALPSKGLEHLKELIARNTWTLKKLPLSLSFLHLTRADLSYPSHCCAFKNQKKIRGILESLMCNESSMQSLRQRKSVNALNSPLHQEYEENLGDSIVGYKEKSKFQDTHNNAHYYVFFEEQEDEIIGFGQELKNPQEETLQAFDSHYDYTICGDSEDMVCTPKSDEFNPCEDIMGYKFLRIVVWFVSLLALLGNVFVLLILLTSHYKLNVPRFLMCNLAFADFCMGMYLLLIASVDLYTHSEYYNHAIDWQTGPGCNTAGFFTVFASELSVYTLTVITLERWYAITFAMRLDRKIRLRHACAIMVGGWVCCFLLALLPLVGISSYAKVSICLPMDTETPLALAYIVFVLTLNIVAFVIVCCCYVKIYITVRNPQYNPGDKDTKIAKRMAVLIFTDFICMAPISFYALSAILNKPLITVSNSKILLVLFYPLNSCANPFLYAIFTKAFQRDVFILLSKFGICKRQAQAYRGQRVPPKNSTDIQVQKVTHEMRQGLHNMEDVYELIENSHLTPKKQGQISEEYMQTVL
Chain of Estrogen receptor (Homo sapiens) (P03372 whole entry, looked up): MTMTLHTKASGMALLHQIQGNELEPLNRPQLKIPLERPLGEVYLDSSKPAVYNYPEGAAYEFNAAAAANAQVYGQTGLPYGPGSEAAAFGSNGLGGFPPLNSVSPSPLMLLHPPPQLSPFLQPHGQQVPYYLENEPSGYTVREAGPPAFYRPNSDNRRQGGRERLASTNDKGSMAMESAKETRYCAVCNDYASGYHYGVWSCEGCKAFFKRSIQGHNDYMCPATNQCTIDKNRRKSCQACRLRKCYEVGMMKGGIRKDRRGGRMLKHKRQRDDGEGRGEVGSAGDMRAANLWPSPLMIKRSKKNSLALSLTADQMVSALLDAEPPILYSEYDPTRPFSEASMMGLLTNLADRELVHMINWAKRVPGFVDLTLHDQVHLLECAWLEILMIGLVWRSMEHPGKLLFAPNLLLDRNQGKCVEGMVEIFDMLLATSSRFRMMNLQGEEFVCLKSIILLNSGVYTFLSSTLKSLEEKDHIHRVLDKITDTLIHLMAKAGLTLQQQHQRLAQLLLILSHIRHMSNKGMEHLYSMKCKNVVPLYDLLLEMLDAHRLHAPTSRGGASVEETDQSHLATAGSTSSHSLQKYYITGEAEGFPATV
Chain of Androgen receptor (Homo sapiens) (P10275 whole entry, looked up): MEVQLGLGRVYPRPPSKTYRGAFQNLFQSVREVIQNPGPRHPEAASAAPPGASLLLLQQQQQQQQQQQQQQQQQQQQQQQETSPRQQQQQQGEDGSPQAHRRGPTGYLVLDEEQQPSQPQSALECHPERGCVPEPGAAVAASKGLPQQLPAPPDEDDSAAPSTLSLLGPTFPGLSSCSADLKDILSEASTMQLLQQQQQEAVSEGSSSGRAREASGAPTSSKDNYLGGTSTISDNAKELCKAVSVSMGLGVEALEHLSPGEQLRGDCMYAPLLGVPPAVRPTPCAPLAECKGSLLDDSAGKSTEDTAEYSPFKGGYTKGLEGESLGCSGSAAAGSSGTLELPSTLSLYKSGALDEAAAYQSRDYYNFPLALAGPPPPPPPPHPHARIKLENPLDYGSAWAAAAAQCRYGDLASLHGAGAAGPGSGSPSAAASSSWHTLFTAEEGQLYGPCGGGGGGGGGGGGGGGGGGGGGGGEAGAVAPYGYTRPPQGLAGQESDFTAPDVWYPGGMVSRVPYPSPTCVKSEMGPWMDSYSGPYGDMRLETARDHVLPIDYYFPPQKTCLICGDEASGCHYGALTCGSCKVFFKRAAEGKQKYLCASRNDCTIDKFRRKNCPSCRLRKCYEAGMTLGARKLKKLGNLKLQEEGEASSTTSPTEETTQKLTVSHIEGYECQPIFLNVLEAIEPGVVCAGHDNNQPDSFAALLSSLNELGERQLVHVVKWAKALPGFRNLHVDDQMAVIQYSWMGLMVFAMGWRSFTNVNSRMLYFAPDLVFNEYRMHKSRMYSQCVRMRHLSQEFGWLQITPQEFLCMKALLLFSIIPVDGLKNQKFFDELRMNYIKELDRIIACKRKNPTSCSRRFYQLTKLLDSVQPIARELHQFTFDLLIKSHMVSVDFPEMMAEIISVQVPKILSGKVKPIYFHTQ
Chain of Estrogen receptor beta (Homo sapiens) (Q92731 whole entry, looked up): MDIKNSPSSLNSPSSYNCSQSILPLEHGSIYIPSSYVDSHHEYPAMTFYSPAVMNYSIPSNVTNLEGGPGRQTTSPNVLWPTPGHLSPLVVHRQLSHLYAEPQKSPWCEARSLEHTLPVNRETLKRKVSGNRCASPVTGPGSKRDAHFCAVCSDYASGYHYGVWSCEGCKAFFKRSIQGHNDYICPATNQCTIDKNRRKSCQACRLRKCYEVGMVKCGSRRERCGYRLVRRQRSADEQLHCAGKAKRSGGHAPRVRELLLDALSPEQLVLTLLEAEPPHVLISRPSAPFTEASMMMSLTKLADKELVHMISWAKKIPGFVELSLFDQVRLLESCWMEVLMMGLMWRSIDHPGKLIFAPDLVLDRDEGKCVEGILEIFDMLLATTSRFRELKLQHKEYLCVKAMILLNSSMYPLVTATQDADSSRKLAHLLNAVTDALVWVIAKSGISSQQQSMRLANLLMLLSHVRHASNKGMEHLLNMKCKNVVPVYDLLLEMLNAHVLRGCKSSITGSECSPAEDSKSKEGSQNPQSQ

| SMILES | Potency [1] | Potency [2] | Potency [3] | Potency [4] | Potency [5] | Potency [6] | Potency [7] | Potency [8] | Potency [9] |
| --- | --- | --- | --- | --- | --- | --- | --- | --- | --- |
| C[C@]12CC[C@H]3[C@@H](CCC4=CC(=O)CC[C@@H]43)[C@@H]1CC[C@@H]2OC(=O)CCc1ccco1 | 2.66 µM (active) | inactive | inactive | 0.0237 µM (active) | inactive | inactive | inactive | – | – |
| CCN1CCC2(CC1)COc1cc3c(cc12)N(C(=O)c1ccc(-c2ccc(-c4nnc(C)o4)cc2C)cc1)CC3 | – | 63.3 µM (active) | 6.33 µM (active) | inactive | 11.2 µM (active) | inactive | – | inactive | 63.3 µM (active) |
| C=CCBr | – | inactive | inactive | – | inactive | inactive | inactive | inactive | inactive |
| CC(O)C(=O)[O][Hg][c]1ccccc1 (stereo not drawn) | – | 6.86 µM (active) | 4.86 µM (active) | – | 4.33 µM (active) | 5.66 µM (active) | 12.2 µM (active) | inactive | 54.5 µM (active) |
